Experimental data as given in PubChem BioAssay (NCATS).
Records with an inconclusive call do not appear. Values without a mark were called inactive. Calls of active or inactive are those of the source. Calls come from the whole dose curve; as a rule, active = well fitted inhibition curve with a large enough effect; inconclusive = small, poorly fitted or top-dose-only effect; inactive = no such curve, though single readings can be large or run the other way.

Test: BET inhibitor-based combinations targeting novel dependencies in MECOM-rearranged (r) AML: OCI-AML3 cell line (AID 2202232); note: nearly all actives have a fitted effect of over 35% in size
Conditions: CellTiter-Glo luminescence, 48 h; Potency: OCI-AML3 viability; series mostly up to 46 µM; viability (% of control): at the top concentration
Excerpt: Ecotropic viral insertion site 1 (EVI1) is located on chromosome 3q26.2 as part of the MECOM (MDS and EVI1 complex) locus. Under normal hematopoiesis, EVI1 is a regulator of hematopoietic stem cell maintenance and self-renewal and EVI1 levels decrease as the cells differentiate. In approximately 5-10% of de novo acute myeloid leukemia (AML) EVI1 is aberrantly expressed, including Chromosomal inv(3)(q21;q26.2) or t(3;3)(q21;q26.2) alterations (MECOM-r) that account for about 50% of AML with EVI1 overexpression 31. AMLs with high levels of EVI1 have a poor prognosis and an overall survival time averaging between 10-14 months. EVI1 overexpression confers resistance in leukemia cells, highlighting the need to develop new targeted therapies for EVI1 overexpressing AMLs.
Here, we performed an unbiased chemical drug screening by evaluating the single agent activity of a collection of 2,480 oncology-focused, approved and investigational drugs (NCATS Mechanism Interrogation Plates, MIPE v5.0) against a panel of seven AML cell lines. These included four MECOM-r cell-lines (AML-191, AML-194, UCSD-AML1 and HNT-34) and three non-MECOM-r AMLs (MV4-11, OCI-AML3 and SET-2). Exploiting the mechanistic redundancy built in the library, we identified target-level sensitivities in MECOM-r AML cells and relative activity as compared to other AML subtypes.
A collection of 2480 mechanistically annotated dugs (MIPE v5.0) was used to screen four 3q26.2 rearranged AML cell lines and three non-3q26.2 rearranged AML cell lines. This library purposely exploits redundancy by including multiple inhibitors of key onco-targets, while simultaneously encompassing mechanistic diversity, targeting more than 800 distinct mechanisms of action. Briefly, cells were seeded in 5 uL of growth media using a Multidrop Combi dispenser into 1536 well white polystyrene tissue culture treated plates (Corning) at a density of 500cells/well. For each cell-line, for each of the 2480 drugs in MIPE v5.0 library, an 11-point dose curve was generated via a 1536 pin-tool. Plates were incubated for 48 hr at standard incubator conditions, covered by a stainless steel gasketed lid to prevent evaporation. Cell viability was determined by luminescence based, Cell Titer Glo assay (Promega). In detail, 3 uL of Cell Titer Glo were added to each well and plates were incubated at room temperature for 15 min with a stainless-steel lid in place. Luminescence readings were taken using a Viewlux (PerkinElmer) with a 2 s exposure time per plate. Compound dose-response curves were normalized to DMSO and empty well controls on each plate. Quantitative drug activity data from dose-response curves was determined utilizing area Under the Curve (AUC) and Z-transformed AUC (Z-AUC, a mean-centering transformation applied to each individual cell-line screened).
Potency is the fitted concentration of half-maximal effect.

Row | Structure (SMILES) | Potency | viability (% of control)
1 | Cc1[nH]nc2ccc(-c3cncc(OC[C@@H](N)Cc4c[nH]c5ccccc45)c3)cc12 | 934 nM (active) | 
2 | CN1[C@H]2CC(O)C[C@H]1[C@H]1O[C@H]12 (stereo not given in full) |  | 123%
3 | CC[C@@]1(O)C(=O)OCc2c1cc1n(c2=O)Cc2cc3ccccc3nc2-1 | 13.2 nM (active) | 
4 | CCCC[N+]1(C)[C@H]2CC(OC(=O)[C@H](CO)c3ccccc3)C[C@H]1[C@H]1O[C@H]12 (stereo not given in full) |  | 113%
5 | CO[C@H]1CCC(O[C@H]2C[C@H]([C@]3(C)CC[C@]4(C[C@H](O)[C@@H](C)[C@@H]([C@@H](C)/C=C(\C)C(=O)[C@H](C)C[C@H](C)C(=O)O)O4)O3)O[C@]3(O[C@@H]([C@H]4O[C@@](O)(CO)[C@H](C)C[C@@H]4C)C[C@@H]3C)[C@@H]2C)O[C@@H]1C (stereo not given in full) | 235 nM (active) | 
6 | C[C@@H]1CC[C@@]2(OC1)O[C@H]1C[C@H]3[C@@H]4CC=C5C[C@@H](O[C@@H]6O[C@H](CO)[C@@H](O[C@@H]7O[C@@H](C)[C@H](O)[C@@H](O)[C@H]7O)[C@H](O)[C@H]6O[C@@H]6O[C@@H](C)[C@H](O)[C@@H](O)[C@H]6O)CC[C@]5(C)[C@H]4CC[C@]3(C)[C@H]1[C@@H]2C | 7420 nM (active) | 
7 | C/C1=C/C[C@@H](/C(C)=C/c2csc(C)n2)OC(=O)C[C@H](O)C(C)(C)C(=O)[C@H](C)[C@@H](O)[C@@H](C)CCC1 | 59 nM (active) | 
8 | C[C@]12CC[C@@H]3[C@@H](CCC4=CC(=O)CC[C@@H]43)[C@@H]1CC[C@@H]2OC(=O)CCc1ccccc1 |  | 113%
9 | CCN1C[C@]2(OC(=O)c3ccccc3NC(C)=O)CC[C@H](OC)[C@@]34[C@H]5CC6[C@@H](OC)C[C@](O)(C(C[C@@H]23)[C@@H]14)[C@@]5(O)[C@@H]6OC |  | 121%
10 | CC1(C)C(=O)N(c2ccc(C#N)c(C(F)(F)F)c2)C(=S)N1Cc1ccc(-c2cn[nH]n2)cc1 | 11800 nM (active) | 
11 | CC(C)[C@]12O[C@H]1[C@@H]1O[C@@]13[C@@]1(C)CCC4=C(COC4=O)[C@@H]1C[C@@H]1O[C@@]13C2=O | 59 nM (active) | 
12 | Cc1sc2c(c1C)C(c1ccc(Cl)cc1)=N[C@@H](CC(=O)OC(C)(C)C)c1nnc(C)n1-2 | 263 nM (active) | 
13 | CCNC(=O)C[C@@H]1N=C(c2ccc(Cl)cc2)c2cc(OC)ccc2-n2c(C)nnc21 | 742 nM (active) | 
14 | CC(=O)Nc1ccc(OC[C@](C)(O)C(=O)Nc2ccc([N+](=O)[O-])c(C(F)(F)F)c2)cc1 |  | 102%
15 | Clc1ccccc1C(c1ccccc1)(c1ccccc1)n1cccn1 |  | 96.5%
16 | CC1(C)CC[C@]2(NC(=O)C(C)(F)F)CC[C@]3(C)[C@H](C(=O)C=C4[C@@]5(C)C=C(C#N)C(=O)C(C)(C)[C@@H]5CC[C@]43C)[C@@H]2C1 | 1480 nM (active) | 
17 | O=C1CC[C@@]2(O)[C@H]3Cc4ccc(O)c5c4[C@@]2(CCN3CC2CC2)[C@H]1O5 |  | 122%
18 | O=C(NCCCNc1nc(Nc2ccc(N3CCOCC3)cc2)ncc1C1CC1)C1CCC1 | 14800 nM (active) | 
19 | C=C[C@H]1CN2CCC1C[C@@H]2[C@@H](O)c1ccnc2ccccc12 (stereo not given in full) |  | 90.8%
20 | CN(C)CCN(C)CCc1ccc(Cl)c(Cl)c1 |  | 102%

Row | Structure (SMILES) | Potency | viability (% of control)
21 | CCOP(=O)(OCC)C(C)NC(=O)N(CCCl)N=O (stereo not given) |  | 135%
22 | COC[C@H]1OC(=O)c2coc3c2[C@@]1(C)C1=C(C3=O)[C@@H]2CC[C@H](O)[C@@]2(C)C[C@H]1OC(C)=O | 10500 nM (active) | 
23 | C[C@]12CC[C@@H]3c4ccc(OC(=O)N(CCCl)CCCl)cc4CC[C@H]3[C@@H]1CC[C@@H]2OP(=O)(O)O |  | 109%
24 | C[C@@H]1O[C@@H](O[C@@H]2C=C3CC[C@@H]4[C@H](CC[C@]5(C)[C@@H](c6ccc(=O)oc6)CC[C@]45O)[C@@]3(C)CC2)[C@H](O)[C@H](O)[C@H]1O | 14.8 nM (active) | 
25 | COc1ccc(N(C(=O)Oc2c(C)cccc2C)c2ccnc(Nc3ccc(N4CCN(C)CC4)cc3)n2)c(OC)c1 | 5900 nM (active) | 
26 | O=C(O)c1nn(Cc2ccc(Cl)cc2Cl)c2ccccc12 |  | 100%
27 | O=C(O)CNC(=O)C1C(=O)N(C2CCCCC2)C(=O)N(C2CCCCC2)C1=O |  | 97.5%
28 | CC[C@@H](C(N)=O)N1CCCC1=O |  | 107%
29 | C[C@H]1CCC/C=C/C2C[C@H](O)C[C@H]2[C@H](O)/C=C/C(=O)O1 (stereo not given in full) | 417 nM (active) | 
30 | O=C(O)CNC(=O)c1c(O)c2ccccc2n(Cc2ccccc2)c1=O |  | 112%
31 | CC(=O)c1c(O)c(C)c(O)c(Cc2c(O)c3c(c(C(=O)/C=C/c4ccccc4)c2O)OC(C)(C)C=C3)c1O |  | 58.4%
32 | CSCC[C@@H](NC(=O)[C@@H](Cc1ccccc1)NC(=O)CNC(=O)CNC(=O)[C@@H](N)Cc1ccc(O)cc1)C(=O)O |  | 127%
33 | CC1=C(O)C(=O)C=C2C1=CC=C1[C@@]2(C)CC[C@@]2(C)[C@@H]3C[C@](C)(C(=O)O)CC[C@]3(C)CC[C@]12C | 742 nM (active) | 
34 | CN1CCN(c2ccc([N+](=O)[O-])c3no[n+]([O-])c23)CC1 | 9340 nM (active) | 
35 | CNCC(O)c1ccc(O)cc1 (stereo not given) |  | 103%
36 | NN=C(N)N |  | 104%
37 | C[C@]12COC(=O)C[C@@H]1CC[C@@H]1[C@@H]2CC[C@@]2(C)[C@H]1CC[C@]2(C)O |  | 88.7%
38 | COc1cc2cc(c1Cl)N(C)C(=O)C[C@H](OC(=O)C(C)C)[C@]1(C)O[C@@H]1[C@H](C)[C@@H]1C[C@@](O)(NC(=O)O1)[C@H](OC)/C=C/C=C(\C)C2 |  | 14.4%
39 | CN1C(=O)[C@@H](NC(=O)[C@H](CCC(F)(F)F)[C@H](CCC(F)(F)F)C(N)=O)N=C(c2ccccc2)c2ccccc21 |  | 101%
40 | C[C@]12CCC(=O)C(O)=C1CC[C@@H]1[C@@H]2CC[C@]2(C)C(=O)CC[C@@H]12 |  | 92.4% [at 92.2 µM]
